Assay results as given in PubChem BioAssay (NCI).
This is part of a sample that, as a whole, favours compounds with a hit. Of some 83,000 tested, about 20% had one in any assay.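 Assay: single dose, 48 h. Readout: percent growth (0 = no net growth; negative = cell death). Active: <10.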 Active and inactive are the calls of the source.

How the values were obtained:
Experiment in all cases: NCI-60 one-dose screen, 48 h (100 = growth as untreated, 0 = no growth, -100 = all killed)
Conditions in all cases: 10 µM unless noted
T-47D breast = tested on: T-47D breast
BT-549 breast = tested on: BT-549 breast
MDA-MB-435 melanoma = tested on: MDA-MB-435 melanoma
SW-620 colon = tested on: SW-620 colon
MCF7 breast = tested on: MCF7 breast
HCT-116 colon = tested on: HCT-116 colon
HCC-2998 colon = tested on: HCC-2998 colon
KM12 colon = tested on: KM12 colon

Measured: growth

O=C(Cc1n[nH]c(=O)c2ccccc12)OCc1c(Cl)cccc1Cl
inactive: T-47D breast 100% | BT-549 breast 138% | MDA-MB-435 melanoma 84.7% | SW-620 colon 86.9% | MCF7 breast 69.9% | HCT-116 colon 49.9% | HCC-2998 colon 70.8% | KM12 colon 66.1%

C=C1C(=O)O[C@H]2[C@H]1CC/C(COC(=O)NCc1ccc(OC)cc1)=C\CC[C@@]1(C)O[C@@H]21
inactive: T-47D breast 17.5% | BT-549 breast 29.7% | MDA-MB-435 melanoma 46.9% | MCF7 breast 15.2% | HCC-2998 colon 83.5% | KM12 colon 73.8%
active: SW-620 colon 1.83% | HCT-116 colon -48.7%

CC1Cc2c(N(C)C)ncnc2N(C)c2ccc(Cl)cc21 (configuration not stated)
inactive: T-47D breast 37.1% | BT-549 breast 24.6% | SW-620 colon 17.9% | MCF7 breast 15.2% | HCT-116 colon 16.9% | HCC-2998 colon 50.1% | KM12 colon 23.6%
active: MDA-MB-435 melanoma -32.2%

O=C(c1ccccc1)C(Cl)C(Cl)c1ccccc1 (configuration not stated)
inactive: BT-549 breast 96.5% | MDA-MB-435 melanoma 33.7% | HCC-2998 colon 98.1% | KM12 colon 81.3%
active: T-47D breast -1.59% | SW-620 colon -41.3% | MCF7 breast 9.18% | HCT-116 colon 7.77%

Cc1c(C2=NNC(c3ccc4c(c3)OCO4)C2)[n+]([O-])c2ccccc2[n+]1[O-] (configuration not stated)
inactive: T-47D breast 92.3% | BT-549 breast 91% | MDA-MB-435 melanoma 108% | SW-620 colon 98.4% | MCF7 breast 92.8% | HCT-116 colon 99.2% | HCC-2998 colon 84.2% | KM12 colon 113%

Cc1ccc(C(=O)c2sc3nc4c(cc3c2N)CCCC4)c(C)c1
active: MDA-MB-435 melanoma -44.5%
inactive: T-47D breast 35.4% | BT-549 breast 55.8% | SW-620 colon 30.3% | MCF7 breast 21% | HCT-116 colon 25.3% | HCC-2998 colon 39.6% | KM12 colon 33.9%

COc1ccc(-c2nc3sccn3c2-c2ccnc(NCCCNS(=O)(=O)c3ccc(F)cc3)n2)cc1
active: T-47D breast -12.7% | HCT-116 colon 8.56% | KM12 colon 9.82%
inactive: BT-549 breast 10% | MDA-MB-435 melanoma 14.1% | SW-620 colon 23.2% | MCF7 breast 11.6% | HCC-2998 colon 52%

CC(Br)C(Br)c1cc2c(cc1Br)OCO2 (configuration not stated)
inactive: T-47D breast 73.7% | BT-549 breast 100% | MDA-MB-435 melanoma 97.9% | SW-620 colon 109% | MCF7 breast 93.9% | HCT-116 colon 88.5% | HCC-2998 colon 96% | KM12 colon 103%

O=C(Nc1cccc(Cl)c1)c1cc([N+](=O)[O-])ccc1O
inactive: T-47D breast 41.9% | BT-549 breast 66.5% | MDA-MB-435 melanoma 60.4% | SW-620 colon 58.7% | MCF7 breast 42.9% | HCT-116 colon 45.9% | HCC-2998 colon 29.2% | KM12 colon 43.1%

COc1cccc(-c2nc3sccn3c2-c2ccnc(NCCNS(=O)(=O)c3ccccc3)n2)c1
active: T-47D breast 9.54%
inactive: BT-549 breast 58.2% | MDA-MB-435 melanoma 29.8% | SW-620 colon 106% | MCF7 breast 53.3% | HCT-116 colon 49.7% | HCC-2998 colon 119% | KM12 colon 53.4%

CCCCn1c(=O)c(C2CNC(=O)c3ccccc3N2)cc2ccccc21 (configuration not stated)
inactive: T-47D breast 93.7% | BT-549 breast 97.8% | MDA-MB-435 melanoma 105% | SW-620 colon 99.2% | MCF7 breast 99.6% | HCT-116 colon 94.9% | HCC-2998 colon 108% | KM12 colon 101%

CCOC(=O)c1cc(/C(=N\O)c2cc(OC)c(OC)c(OC)c2)n2cc(C)cc(C)c12
active: MDA-MB-435 melanoma -22.7% | HCT-116 colon -6.14%
inactive: T-47D breast 26.9% | BT-549 breast 28.6% | SW-620 colon 13.3% | MCF7 breast 13.6% | HCC-2998 colon 67.5% | KM12 colon 20.7%

C=C1C(=O)O[C@H]2[C@H]1CC/C(COC(=O)NCCc1cccc(OC)c1)=C\CC[C@@]1(C)O[C@@H]21
active: SW-620 colon -10.8% | HCT-116 colon -63.9%
inactive: T-47D breast 20.4% | BT-549 breast 27.8% | MDA-MB-435 melanoma 39.6% | MCF7 breast 14.7% | HCC-2998 colon 83.5% | KM12 colon 63.7%

O=C(O)c1cccc([N+](=O)[O-])c1/C=C/c1ccccc1
inactive: T-47D breast 95.2% | BT-549 breast 106% | MDA-MB-435 melanoma 105% | SW-620 colon 96.7% | MCF7 breast 95.5% | HCT-116 colon 94.3% | HCC-2998 colon 103% | KM12 colon 99.8%

COc1ccc(C2CC(c3cccs3)=NN2c2ccc(S(=O)(=O)NC(=O)NCc3cccc(OC)c3)cc2)cc1 (configuration not stated)
inactive: T-47D breast 85.7% | BT-549 breast 116% | MDA-MB-435 melanoma 52.3% | SW-620 colon 107% | MCF7 breast 99% | HCT-116 colon 98.8% | HCC-2998 colon 111% | KM12 colon 98.5%

CCCCCCCN(CCCCCCC)C(=N)c1ccc(OC)c2ccccc12
active: T-47D breast -72.9% | BT-549 breast -7.55% | MDA-MB-435 melanoma -98.7% | SW-620 colon -89.1% | MCF7 breast -74.4% | HCT-116 colon -86.7% | HCC-2998 colon -92.5% | KM12 colon -84.3%

CCn1c(=O)c2c(=O)c3c4c(oc3oc2c2ccccc21)C(=O)c1ccccc1C4=O
inactive: BT-549 breast 85.1% | MDA-MB-435 melanoma 95.9% | SW-620 colon 73.5% | MCF7 breast 61.9% | HCT-116 colon 34.6% | HCC-2998 colon 101% | KM12 colon 86.6%
active: T-47D breast -9.96%

O=C1CCCCN1CCCCC#Cc1ccccc1C#Cc1ccccn1
inactive: T-47D breast 92.9% | BT-549 breast 117% | MDA-MB-435 melanoma 98.1% | SW-620 colon 103% | MCF7 breast 109% | HCT-116 colon 106% | HCC-2998 colon 88.5% | KM12 colon 111%

O=C(Nc1ccc(I)cc1)c1cc([N+](=O)[O-])ccc1O
inactive: T-47D breast 29.9% | BT-549 breast 34.3% | MDA-MB-435 melanoma 38.5% | SW-620 colon 35.2% | MCF7 breast 18.9% | HCT-116 colon 19.3% | HCC-2998 colon 16.1% | KM12 colon 21%

CCN(CC)c1cc(/C=C/c2ccc(OC)c(OC)c2)nc2cc(F)c(F)cc12
inactive: T-47D breast 40.2% | BT-549 breast 24.5% | MDA-MB-435 melanoma 100% | SW-620 colon 104% | MCF7 breast 65.3% | HCT-116 colon 24.3% | HCC-2998 colon 116% | KM12 colon 103%

Clc1ccc([I+]c2ccc(Cl)cc2Cl)c(Cl)c1
inactive: MDA-MB-435 melanoma 82.2% | HCC-2998 colon 58.3% | KM12 colon 39.3%
active: T-47D breast -44.9% | BT-549 breast 7.13% | SW-620 colon -43.4% | MCF7 breast -30.9% | HCT-116 colon -37.7%

CC(=O)N1Cc2ccccc2C(C)Cc2cc(Cl)ccc21 (configuration not stated)
inactive: T-47D breast 100% | BT-549 breast 115% | MDA-MB-435 melanoma 106% | SW-620 colon 106% | MCF7 breast 102% | HCT-116 colon 105% | HCC-2998 colon 100% | KM12 colon 103%

Cc1cc(Nc2nc(-c3ccc(F)cc3)nc3ccccc23)n[nH]1
inactive: T-47D breast 29.3% | BT-549 breast 72.9% | MDA-MB-435 melanoma 31.2% | SW-620 colon 48.8% | MCF7 breast 23.8% | HCT-116 colon 28.5% | HCC-2998 colon 67.3% | KM12 colon 14.8%

Cc1sc2nc(CSc3nnc(-c4ccco4)o3)[nH]c(=O)c2c1C
inactive: T-47D breast 95.4% | BT-549 breast 102% | MDA-MB-435 melanoma 105% | SW-620 colon 101% | MCF7 breast 104% | HCT-116 colon 115% | HCC-2998 colon 124% | KM12 colon 118%

Cc1ccc(S(=O)(=O)NCCCNc2nccc(-c3c(-c4ccccc4)nc4sccn34)n2)cc1
inactive: T-47D breast 39.9% | BT-549 breast 38.9% | MDA-MB-435 melanoma 34% | SW-620 colon 58.1% | MCF7 breast 42.8% | HCT-116 colon 15.2% | HCC-2998 colon 93.9% | KM12 colon 18.6%

O=S(=O)(NCCCNc1cc(-c2cn(-c3ccccc3)nc2-c2cccc(O)c2)ccn1)c1cccc2ccccc12
inactive: T-47D breast 33.1% | BT-549 breast 37.1% | MDA-MB-435 melanoma 32.8% | SW-620 colon 22.5% | MCF7 breast 15.8% | HCT-116 colon 28.1% | KM12 colon 25.5%
active: HCC-2998 colon -71%

CCOP(=O)(CCN1CCN(CCCCCOc2cc3c(cc2OC)C(=O)N2CCC[C@H]2C=N3)CC1)OCC
inactive: T-47D breast 46% | BT-549 breast 52.5% | MDA-MB-435 melanoma 93.7% | SW-620 colon 63.5% | MCF7 breast 35.9% | HCT-116 colon 80.1% | HCC-2998 colon 80.8% | KM12 colon 111%

O=C(CN1CCOCC1)Nc1ccc(-c2nc3ccccc3s2)cc1
inactive: T-47D breast 93.3% | BT-549 breast 104% | MDA-MB-435 melanoma 108% | SW-620 colon 108% | MCF7 breast 48.8% | HCT-116 colon 96.1% | HCC-2998 colon 88% | KM12 colon 107%

COC12CC(=O)C(C(C)=O)=C(O)C1(C)c1c(O)c(C)c(O)c(C(C)=O)c1O2 (configuration not stated)
inactive: T-47D breast 81% | BT-549 breast 78.7% | MDA-MB-435 melanoma 87.3% | SW-620 colon 80.2% | MCF7 breast 80.9% | HCT-116 colon 80.6% | HCC-2998 colon 65.9% | KM12 colon 49.6%
